This is a sample that favours compounds with a hit; in the whole collection about 3% have one here.
N-glyco inh: blocks N-linked glycosylation in D54 reporter cells; 360,000 tested, 0.23% active; reporter increase, % at 12.5 µM; D54 ERlucT glycosylation luciferase reporter, 24 h; percent of 100 nM tunicamycin response;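 active = mean luciferase reporter signal, scaled so untreated is 0 and the glycosylation-blocking control 100, at or above a set limit in every replicate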;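 note: luciferase carries N-glycosylation sites so blocking glycosylation raises the light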
PfHsp90 yeast 2: inhibits growth of yeast expressing Plasmodium falciparum Hsp90. AID 504621. S. cerevisiae expressing PfHsp90, BacTiter-Glo ATP, 48 h; yeast lacking PDR1 and PDR3 efflux regulators. inhibition, % at 9.4 µM. 310,000 tested, 0.32% active;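 active = every replicate shows inhibition above about 80%, whatever the replicate mean, limit read from the data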
Wnt act: activators of Wnt/beta-catenin signaling; Wnt/beta-catenin reporter cell assay, activator, plate reader; activation, % at 9.35 µM; 300,000 tested, 1.2% active; in the data active = activation above about 30%, passing the limit was not always enough
esBAF inh: inhibitors of esBAF chromatin remodeling in mouse ES cells. reporter increase, % at 12.5 µM. AID 602393. 350,000 tested, 2% active. Bmi1-luciferase knock-in reporter, 24 h; 100% = twice the neutral-well signal; in the data active = activation above about 40%;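 note: a rise in the Bmi1 reporter signal indicates esBAF inhibition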
MITF act: increases MITF-driven TRPM1 promoter luciferase signal; SK-MEL-5 TRPM1-promoter luciferase, 24 h; % of positive control, neutral wells = 0; activation, % at 12.5 µM; 300,000 tested, 0.75% active; AID 588334;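 active = mean activation of at least 80% with every replicate also reaching 80%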
Vif inh: blocks HIV Vif function; inhibition, % at 7.49 µM; 340,000 tested, 0.35% active; HEK293T cells, Vif self-association by quenched fluorescence, imaging, 24 h; in the data active = inhibition above about 50%, passing the limit was not always enough
Large screens that a line does not name were inactive; ! = not active in a repeat.

CCCCCc1ccc(-c2ccc(/C=C/C(N)=O)cc2)nc1	none (no result: Wnt act, esBAF inh)
Cc1cc(Cl)ccc1OCC(=O)N1CCCCC1	esBAF inh 58.3 (no result: Wnt act)
COc1cc(OC)c(C(=O)OC(C)C(=O)NCc2ccc3c(c2)OCO3)cc1OC (stereo unspecified)	none
Cc1nc(-c2ccc(Cl)cc2)sc1C1(C)CC(c2ccccc2)=NO1 (stereo unspecified)	esBAF inh 58.9 (no result: Vif inh)
COc1ccc(OCCSc2nc(N)cc(N)n2)cc1	esBAF inh 67.1, MITF act 95.1
Cc1ccc(N)c([N+](=O)[O-])c1	none
Cc1ccc(-c2nc3ccc(Br)cn3c2Cc2cccc(F)c2)cc1	esBAF inh 51.2 (no result: PfHsp90 yeast 2, MITF act)
CC(C)(C)OC(=O)N[C@H](Cc1ccccc1)C(=O)N1CCC[C@@H]1C(=O)O	none
Cn1cnc2c1c(=O)n(Cc1cccc(Br)c1)c(=O)n2C	none (no result: MITF act)
O=C(Nc1ccc(NC(=O)c2cccs2)cc1)c1ccco1	esBAF inh 48, MITF act 98 (no result: Wnt act)
O=C(Nc1ccccc1)Nc1nnc(-c2ccccc2)s1	Wnt act 33, esBAF inh 51 (no result: MITF act)
COC(=O)CSc1nsc(SCC(=O)OC)c1C#N	none (no result: Wnt act)
CCN(C(=O)COC(=O)CCS(=O)(=O)c1ccccc1)c1c(N)n(Cc2ccccc2)c(=O)[nH]c1=O	Wnt act 38.9 (no result: MITF act)
Cc1nc(-c2ccc(Cl)cc2)sc1C1(C)CC(c2ccccc2Br)=NO1 (stereo unspecified)	none (no result: PfHsp90 yeast 2, esBAF inh, Vif inh)
CCOC(=O)/C(C#N)=C1/C=CN(c2ccc(C)cc2)C=N1	esBAF inh 47
Cc1ccc(C(=O)NNC(=O)c2ccco2)cc1	esBAF inh 51 (no result: Vif inh)
CC1(C)Cc2ccccc2C(NNC(=O)c2ccc(Br)o2)=N1	none
O=[N+]([O-])c1ccccc1N/N=C/c1ccc2c(c1)OCO2	Wnt act 53
CCN(CC)CC(=O)NC1CC(C)(C)Cc2c1cnn2-c1ccc(F)cc1 (stereo unspecified)	none
c1ccc(N=Nc2ccc3cccccc2-3)cc1	N-glyco inh 26 (no result: esBAF inh, MITF act)
O=C(Nc1ccc2ncccc2c1)c1cccc(Br)c1	Wnt act 33, esBAF inh inconclusive
COc1ccc(NC(=O)C2C3C=CC(C3)C2C(=O)O)cc1 (stereo unspecified)	none (no result: esBAF inh)
Cc1cc(NC(=O)COc2ccc3ccccc3c2Br)no1	Wnt act 40, esBAF inh inconclusive, Vif inh inconclusive
C[C@H](CO)N1C[C@H](C)[C@H](CN(C)S(=O)(=O)c2ccc(F)cc2)Oc2c(NC(=O)c3nc4ccccc4s3)cccc2C1=O	none (no result: N-glyco inh, PfHsp90 yeast 2, Wnt act, MITF act, Vif inh)
COC(C/C=C/[C@@H](O)[C@@H](C)OCc1ccccc1)OC	none (no result: PfHsp90 yeast 2, esBAF inh, Vif inh)
c1ccc(-n2nnnc2-n2nnc3ccccc32)cc1	none
CCCC(=O)Nc1ccc2oc(-c3cncc(Br)c3)nc2c1	MITF act 96.8
Cc1nc2ccccc2c(=O)n1/N=C/c1c(O)ccc2ccccc12	none (no result: esBAF inh)
CCN(CC(O)c1cccc(O)c1)C(=O)C12CC3CC(CC(C3)C1)C2 (stereo unspecified)	none
C=CCN1C(=O)/C(=C2/Sc3ccc(OC)cc3N2C)SC1=NCc1ccccc1	none (no result: Wnt act)
CCC(=O)N1[C@@H]2CN(C(=O)c3ccc4c(c3)OCO4)c3ccccc3[C@@H]2[C@@H]1CO	none (no result: N-glyco inh, PfHsp90 yeast 2, Wnt act, MITF act, Vif inh)
CC(C)(C)c1ccc(/C=N/N2CCN(c3ccccn3)CC2)cc1	none (no result: esBAF inh, MITF act)
CCOc1ccc(-c2c(=O)n(O)c3ccccc3[n+]2[O-])cc1	Wnt act 56, esBAF inh inconclusive
CC(CCc1ccccc1)NC(=O)c1ccc(NC(=O)c2cccc(Br)c2)cc1 (stereo unspecified)	none (no result: esBAF inh)
COc1ccc(-c2ccc(C(=O)Nc3ccc(NC(C)=O)cc3)c3occc23)c(C)c1	none (no result: PfHsp90 yeast 2, MITF act)
N#Cc1c(/N=C/c2ccc(-c3ccc(C(=O)O)c(Cl)c3)o2)sc2c1CCCC2	none
COc1ccc(-c2csc(N3CCOCC3)n2)cc1OC	esBAF inh 58.4
C=CCn1cccc(C(=O)Nc2ccc(C)c(C)c2)c1=O	Wnt act inconclusive, esBAF inh 48.8
COc1cc(/C=C/C(=O)N2C(=O)c3cccc(N)c3C2=O)cc(OC)c1OC	Wnt act 135, Vif inh inconclusive
O=C(Nc1nccs1)c1ccc2c(=O)n3c(nc2c1)CCCCC3	esBAF inh 52.8
Cn1nccc1-c1coc2c(C(=O)NCc3ccccc3)cccc12	none (no result: PfHsp90 yeast 2, MITF act)
Cc1ccc(S(=O)(=O)N(C)C[C@@H]2Oc3ncc(Br)cc3C(=O)N([C@@H](C)CO)C[C@@H]2C)cc1	none (no result: N-glyco inh, PfHsp90 yeast 2, Wnt act, MITF act, Vif inh)
Cn1nc(NC(=O)C2CCC2C(=O)O)c2c(F)cccc21 (stereo unspecified)	none
Brc1ccccc1OCCOc1cccc2cccnc12	none (no result: esBAF inh)
COc1ccc(C(=O)NNC(=S)NC(=O)c2cccs2)cc1	none (no result: esBAF inh)
CC(C)(C)NC(=S)Nc1cccc(C(F)(F)F)c1	none
COCCN(Cc1nc(-c2ccc(-c3ccccc3)cc2)oc1C)C(C)C	esBAF inh 65.2
CSc1nc2ccc(NC(=O)c3ccco3)cc2s1	MITF act 88 (no result: Wnt act, esBAF inh)
Cc1ccc2nc(NC(=O)c3cccs3)sc2c1	none (no result: Vif inh)
COc1ccccc1NC(=O)Nc1ccc(C)cn1	none (no result: MITF act)
Cc1ccc2nc(NC(=S)NC(=O)c3cccs3)sc2c1	esBAF inh 51 (no result: Wnt act)
NCCCC[C@H](N[C@@H](CCc1ccccc1)C(=O)O)C(=O)N1CCC[C@H]1C(=O)O	Vif inh 78.6!
CC1(C(=O)Nc2ccc3c(c2)OCO3)CCN1C(=O)C1(c2ccc(Cl)cc2)CC1 (stereo unspecified)	Wnt act 51 (no result: PfHsp90 yeast 2, MITF act)
COc1ccc(-c2noc(C3CCCN(C(=O)c4cccc(F)c4)C3)n2)cc1 (stereo unspecified)	none
Cc1ccc(NCc2ccc(O)c3ncccc23)cc1	none (no result: esBAF inh)
O=c1/c(=C\c2ccc(F)cc2)sc2n1CCCN=2	Wnt act 53, Vif inh inconclusive (no result: esBAF inh)
NC(=O)C(=O)N/N=C1\CCc2ccccc21	Wnt act 33.1, esBAF inh 48.4
O=C(c1cc2ccccc2o1)c1cccs1	Wnt act 58, esBAF inh inconclusive (no result: PfHsp90 yeast 2, MITF act)
O=[N+]([O-])c1ccc(S(=O)Cc2ccccc2)c([N+](=O)[O-])c1 (stereo unspecified)	PfHsp90 yeast 2 137 (no result: esBAF inh)
O=C(CSc1nc2nc(-c3cccs3)cc(C(F)(F)F)c2c(=O)[nH]1)C(F)(F)F	N-glyco inh 37
C[C@H](CO)N1C[C@H](C)[C@@H](CN(C)Cc2ccc(C(F)(F)F)cc2)Oc2ccc(NC(=O)Nc3ccc(F)cc3)cc2CC1=O	none (no result: N-glyco inh, PfHsp90 yeast 2, Wnt act, MITF act, Vif inh)
Cc1ccc(Nc2nnc(-c3ccccc3N)o2)cc1C	Wnt act 36.5 (no result: esBAF inh, MITF act)
O=C(NCc1cccnc1)C(=O)NCC1OCCN1S(=O)(=O)c1ccccc1 (stereo unspecified)	none (no result: MITF act)
CC(C)(C)S(=O)N1Cc2cc(C(=O)N3CCOCC3)nc(-c3cccc(Br)c3)c2[C@H]1CCO (stereo partly specified)	none (no result: PfHsp90 yeast 2, MITF act, Vif inh)
CC(C)COP(=O)(OCC(C)C)C(Nc1ccccc1)c1ccc2c(c1)OCO2 (stereo unspecified)	none (no result: Wnt act, esBAF inh)
COc1ccccc1NC(=O)CCC(=O)Nc1nnc(C2CCCCC2)s1	Wnt act 34.5
Cc1ccc(C(=O)NNC(=O)c2cccc(C)c2)cc1	esBAF inh 41 (no result: Wnt act)
Cc1ccc(NC(=O)c2ccc3ccccc3n2)cc1S(=O)(=O)N(C)C	Wnt act 43, esBAF inh 83, MITF act 119
CCN(CC)CCCNc1cc(C)c(C#N)c2nc3ccccc3n12	N-glyco inh 43 (no result: PfHsp90 yeast 2, MITF act)
O=C(O)c1cn(CCOc2ccccc2Cl)c2ccccc12	none (no result: esBAF inh)
CC1(C)CC(NC(=O)C2CCC(=O)N(Cc3ccccc3F)C2)CC(C)(C)C1 (stereo unspecified)	esBAF inh 47
O=C(CSCc1ccccc1Cl)NCCSc1ccccn1	none (no result: esBAF inh)

Screens as filed in PubChem.
